Assay in all cases: NCI-60 one-dose screen, 48 h (100 = growth as untreated, 0 = no growth, -100 = all killed)
One experiment deals with K-562 leukemia. The following applies: 10 µM unless noted.
The next experiment deals with MALME-3M melanoma. To be noted: 10 µM unless noted.
The next experiment concerns MDA-MB-231 breast. To be noted: 10 µM unless noted.
The subject of the next experiment is RXF 393 renal. The following applies: 10 µM unless noted.
The next experiment deals with SF-268 CNS. To be noted: 10 µM unless noted.
The test system of another experiment is SF-295 CNS. The following applies: 10 µM unless noted.
The subject of another experiment is SF-539 CNS. To be noted: 10 µM unless noted.
For the next experiment, the system named is UACC-257 melanoma. To be noted: 10 µM unless noted.
In another experiment the test system is M14 melanoma. The following applies: 10 µM unless noted.
The subject of another experiment is HCT-15 colon. To be noted: 10 µM unless noted.
Another experiment relates to HT29 colon. The following applies: 10 µM unless noted.
The next experiment concerns SNB-19 CNS. To be noted: 10 µM unless noted.
A further experiment concerns U251 CNS. To be noted: 10 µM unless noted.
A further experiment concerns PC-3 prostate. The following applies: 10 µM unless noted.
In another experiment the test system is SK-MEL-5 melanoma. To be noted: 10 µM unless noted.
In another experiment the test system is UACC-62 melanoma. To be noted: 10 µM unless noted.
A further experiment deals with LOX IMVI melanoma. To be noted: 10 µM unless noted.
The test system of the next experiment is SK-MEL-28 melanoma. The following applies: 10 µM.
In the next experiment the test system is SK-MEL-2 melanoma. The following applies: 10 µM unless noted.

This is part of a sample that, as a whole, favours compounds with a hit. Of some 83,000 tested, about 20% had one in any assay.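 Step 1: grow cells in 96-well plates. Step 2: add test compound at a single concentration. Step 3: incubate 48 h. Step 4: record percent growth.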 A number with no mark means an inactive call. Active and inactive are the calls of the source. Rule for the calls: active = growth percent below 10; inactive = the rest.

Regarding `CCCCC1CCc2cccc3c(SCC(=O)N(C)c4ccc(Cl)cc4)cc[n+]1c23` (stereo not drawn), the growth is 91.5% with K-562 leukemia; 106% with MALME-3M melanoma; 109% with MDA-MB-231 breast; 128% in the experiment on RXF 393 renal; 113% in the experiment on SF-268 CNS; 106% in the experiment on SF-295 CNS. The growth was 110% with SF-539 CNS; 110% in the experiment on UACC-257 melanoma; 105% in the experiment on M14 melanoma; 110% in the experiment with HCT-15 colon; 106% in the experiment with HT29 colon; 97.2% in the experiment with SNB-19 CNS. For the same compound, the growth in the experiment with U251 CNS was 108%; with PC-3 prostate it was 106%; in the experiment with SK-MEL-5 melanoma it was 102%; in the experiment with UACC-62 melanoma, 96.3%; in the experiment with LOX IMVI melanoma it was 99.7%; with SK-MEL-28 melanoma it was 105%. Also, in the experiment with SK-MEL-2 melanoma, the growth is 111%.
For `O=C1N=c2ccccc2=C1c1sc(=Nc2ccccc2)n(Nc2ccccc2)c1O`, the growth in the experiment with K-562 leukemia was 94.4%; with MALME-3M melanoma, 108%; in the experiment on MDA-MB-231 breast it was 95.1%; in the experiment on RXF 393 renal, 107%; with SF-268 CNS, 99.5%; in the experiment on SF-295 CNS, 102%. For the same compound, the growth in the experiment on SF-539 CNS is 104%; with UACC-257 melanoma it was 106%; with M14 melanoma, 99.7%; with HCT-15 colon, 102%; in the experiment on HT29 colon it was 112%; with SNB-19 CNS, 101%. Moreover, the growth in the experiment on U251 CNS is 97.5%; in the experiment with PC-3 prostate, 97.3%; with UACC-62 melanoma, 92.1%; with LOX IMVI melanoma, 100%; in the experiment with SK-MEL-28 melanoma, 112%; in the experiment with SK-MEL-2 melanoma, 103%.
For the compound `NCCOc1ncccc1/C=C1\c2ccccc2-c2ccc(F)cc21`, the growth was 3.28% (active) with K-562 leukemia; 32.3% in the experiment on MALME-3M melanoma; 34.7% in the experiment on MDA-MB-231 breast; 25.2% in the experiment with RXF 393 renal; 23.2% in the experiment with SF-268 CNS; 2.01% (active) with SF-295 CNS. The growth was 11.5% with SF-539 CNS; 67.6% in the experiment with UACC-257 melanoma; 25.2% in the experiment on M14 melanoma; 3.22% (active) with HCT-15 colon; 13% in the experiment on HT29 colon; 16% in the experiment on SNB-19 CNS. Besides, the growth in the experiment on U251 CNS was 8.04% (active); in the experiment with PC-3 prostate it was 42.5%; in the experiment with SK-MEL-5 melanoma, 25.1%; with UACC-62 melanoma it was 34.8%; in the experiment with LOX IMVI melanoma, -11.5% (active); with SK-MEL-28 melanoma, 70.2%. Further, the growth in the experiment on SK-MEL-2 melanoma is 112%.
Take `O=[N+]([O-])c1cc2c(ccc3occc32)o1`: the growth with K-562 leukemia is 11.9%; with MALME-3M melanoma, -33.1% (active); in the experiment on MDA-MB-231 breast it was 17.3%; in the experiment with RXF 393 renal, -2.62% (active); in the experiment on SF-268 CNS, 18.5%; in the experiment on SF-295 CNS, -34.9% (active). In addition, the growth is 33.5% with SF-539 CNS; -20.1% (active) in the experiment with UACC-257 melanoma; -8.26% (active) in the experiment on M14 melanoma; 12.1% in the experiment on HCT-15 colon; 11.8% in the experiment on HT29 colon; 49.4% with SNB-19 CNS. For the same compound, the growth in the experiment on U251 CNS was 48.7%; in the experiment with PC-3 prostate, 66.7%; with SK-MEL-5 melanoma, -77% (active); in the experiment with UACC-62 melanoma it was 20.5%; with LOX IMVI melanoma, -36.3% (active); in the experiment with SK-MEL-28 melanoma, -63.5% (active).
Turning to `Nc1cccc(Nc2cc(S(=O)(=O)O)c(N)c3c2C(=O)c2ccccc2C3=O)c1`, the growth with K-562 leukemia was 101%; with MALME-3M melanoma, 105%; with MDA-MB-231 breast, 107%; with RXF 393 renal it was 119%; in the experiment on SF-268 CNS, 101%; in the experiment on SF-295 CNS it was 118%. Besides, the growth in the experiment on SF-539 CNS was 101%; with UACC-257 melanoma it was 97%; with M14 melanoma it was 103%; in the experiment with HCT-15 colon, 96.7%; in the experiment with HT29 colon, 96.3%; in the experiment on SNB-19 CNS, 101%. The growth with U251 CNS is 95.5%; in the experiment with PC-3 prostate it was 100%; in the experiment on SK-MEL-5 melanoma, 103%; in the experiment with UACC-62 melanoma, 106%; with LOX IMVI melanoma, 85%; in the experiment on SK-MEL-2 melanoma, 100%.
With `CCOC(=O)C1=CN(C)C=C(C(=O)OCC)C1c1cc(Br)c(OCC)c(OC)c1`, the growth in the experiment on K-562 leukemia was -20.4% (active); with MALME-3M melanoma it was -1.58% (active); in the experiment on MDA-MB-231 breast, 36.8%; in the experiment on RXF 393 renal, 49.9%; in the experiment on SF-268 CNS it was 73.3%; with SF-295 CNS, -47.3% (active). Further, the growth in the experiment with SF-539 CNS is 58.9%; in the experiment with UACC-257 melanoma it was -50% (active); in the experiment with M14 melanoma, -37.3% (active); in the experiment with HCT-15 colon, 14.7%; in the experiment with HT29 colon, 7.46% (active); in the experiment on SNB-19 CNS it was 64.8%. The growth in the experiment on U251 CNS is 34.8%; in the experiment on PC-3 prostate, 45.2%; with SK-MEL-5 melanoma, 36.1%; in the experiment on UACC-62 melanoma it was -48% (active); in the experiment on LOX IMVI melanoma, 18.3%; with SK-MEL-28 melanoma, 18.8%. For the same compound, the growth in the experiment with SK-MEL-2 melanoma is 72.3%.
Regarding `COc1ccc2[nH]c(O)c(N=NC(=O)c3oc4ccccc4c3C)c2c1`, the growth with K-562 leukemia was 42.5%; with MALME-3M melanoma, -29.5% (active); in the experiment with MDA-MB-231 breast it was 23.8%; with RXF 393 renal, -36.2% (active); with SF-268 CNS, 57.7%; in the experiment with SF-295 CNS, 5.05% (active). Besides, the growth was 37.5% with SF-539 CNS; 50% with UACC-257 melanoma; 28.7% in the experiment on M14 melanoma; 41.1% in the experiment with HCT-15 colon; 27.3% in the experiment on HT29 colon; 42.7% in the experiment on SNB-19 CNS. Also, the growth was 2.05% (active) in the experiment with U251 CNS; 21.8% in the experiment with PC-3 prostate; 34.3% in the experiment on UACC-62 melanoma; 16.3% in the experiment on LOX IMVI melanoma; 15.8% in the experiment with SK-MEL-28 melanoma; 70.9% in the experiment on SK-MEL-2 melanoma.
As to `O=C1CCC(N2C(=O)c3cccc(NCCCCCCOc4ccc(Nc5nccc(Nc6ccccc6)n5)cc4)c3C2=O)C(=O)N1` (stereo not drawn), the growth in the experiment with K-562 leukemia was 46.8%; in the experiment on MALME-3M melanoma, 76.7%; in the experiment with MDA-MB-231 breast, 86.6%; in the experiment with RXF 393 renal, 94.7%; in the experiment on SF-268 CNS, 88.7%; in the experiment on SF-295 CNS it was 73.3%. For the same compound, the growth with SF-539 CNS was 89.1%; with UACC-257 melanoma it was 73.1%; with M14 melanoma, 88.1%; with HCT-15 colon it was 86.7%; in the experiment on HT29 colon, 88.1%; with SNB-19 CNS, 86.3%. Further, the growth was 83.3% with U251 CNS; 73.4% in the experiment on PC-3 prostate; 7.47% (active) in the experiment on SK-MEL-5 melanoma; 71.3% in the experiment with UACC-62 melanoma; 88.1% in the experiment with LOX IMVI melanoma; 82.9% with SK-MEL-28 melanoma. Moreover, in the experiment with SK-MEL-2 melanoma, the growth was 82.5%.
